Test results from PubChem BioAssay.

Tests used:
[1] = tested on: Human papillomavirus type 1a protein E7 (residues 44-93); assay: small molecules binding HPV E7 44-93 – biochemical, small-molecule microarray, residues 44-93, 635 nm fluorescence, primary screen (AID 1108); conditions: fluorescence 635 nm, higher = more signal;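 also: E7 fragment applied at 1 µg/mL in TBST for 1 h at 4 C; score combines spot fluorescence with its signal to noise ratio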
[2] = hepatitis C replication reporter changes, two-sided – Huh7 cells, luciferase reporter, HCV replication inhibitor project, primary screen (AID 1109); conditions: Huh7 HCV replicon luciferase reporter, 48 h; higher = more signal;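 also: huh7 hepatoma cells harbouring a luciferase neomycin HCV replicon reporter; luciferase luminescence as measure of HCV replicon replication; test concentration not given here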
[3] = target: Left-right determination factor 2 (Homo sapiens) (UniProt O00292); assay: small molecules binding LEFTY2 protein – biochemical, small-molecule microarray, 635 nm fluorescence scan, primary screen (AID 1110); conditions: higher = more signal
Left-right determination factor 2 (Homo sapiens), sequence (O00292 whole entry, looked up): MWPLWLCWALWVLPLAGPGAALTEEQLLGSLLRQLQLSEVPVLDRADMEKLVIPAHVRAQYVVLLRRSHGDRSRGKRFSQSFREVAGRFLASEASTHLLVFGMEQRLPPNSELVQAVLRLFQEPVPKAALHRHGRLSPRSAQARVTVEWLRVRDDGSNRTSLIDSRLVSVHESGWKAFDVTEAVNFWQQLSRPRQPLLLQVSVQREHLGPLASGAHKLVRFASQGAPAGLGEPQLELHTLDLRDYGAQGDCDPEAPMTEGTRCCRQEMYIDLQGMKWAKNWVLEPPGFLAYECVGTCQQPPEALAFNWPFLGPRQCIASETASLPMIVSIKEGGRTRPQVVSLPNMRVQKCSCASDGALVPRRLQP

[4] = target: Calmodulin-1 (Homo sapiens) (UniProt P0DP23); assay: small molecules binding calmodulin-1 with EGTA – biochemical, small-molecule microarray, Cy5-labelled CALM1, profiling panel (AID 1111); conditions: Cy5-CALM1 binding fluorescence, higher = more signal;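 also: labelled calmodulin applied in Tris saline Tween buffer holding calcium plus EGTA and DTT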
[5] = target: Calmodulin-1 (Homo sapiens) (UniProt P0DP23); assay: small molecules binding Ca-loaded calmodulin-1 – biochemical, small-molecule microarray, Cy5-labelled CALM1, plus calcium, artefact control for SMM control-protein annotation, profiling panel (AID 1112); conditions: Cy5-CALM1 binding fluorescence, higher = more signal;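 also: score merges spot fluorescence with signal to noise from triplicate slides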
[6] = probe aWnt5a binding to arrayed compounds – biochemical, biotinylated probe, 635/667 nm fluorescence, primary screen (AID 1113); conditions: small-molecule microarray, higher = more signal;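 also: score merges 667 nm fluorescence intensity with signal-to-noise per printed feature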
[7] = probe aShh binding to arrayed compounds – biochemical, biotinylated probe, 635/667 nm fluorescence, primary screen (AID 1114); conditions: small-molecule microarray, higher = more signal;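 also: probe is biotin-labelled aShh protein from a stem cell growth factor screen; measures binding of labelled protein to compounds printed on the slide; score merges feature fluorescence at 667 nm with signal-to-noise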
[8] = probe aNog binding to arrayed compounds – biochemical, biotinylated probe, 635/667 nm fluorescence, primary screen (AID 1115); conditions: small-molecule microarray, higher = more signal;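 also: probe is biotinylated aNog protein used at 0.15 µg/mL for 1 h at 4 C; z-score combines 667 nm fluorescence of each spot with its signal to noise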
[9] = target: Torsin-1A-interacting protein 1 (Homo sapiens) (UniProt Q5JTV8); assay: compound microarray binding of lysate hLAP1 – cell lysate, small-molecule microarray, COS7 lysate, 635/667 nm fluorescence, primary screen (AID 1116); conditions: 635 nm fluorescence, higher = more signal
Torsin-1A-interacting protein 1 (Homo sapiens), sequence (Q5JTV8 whole entry, looked up): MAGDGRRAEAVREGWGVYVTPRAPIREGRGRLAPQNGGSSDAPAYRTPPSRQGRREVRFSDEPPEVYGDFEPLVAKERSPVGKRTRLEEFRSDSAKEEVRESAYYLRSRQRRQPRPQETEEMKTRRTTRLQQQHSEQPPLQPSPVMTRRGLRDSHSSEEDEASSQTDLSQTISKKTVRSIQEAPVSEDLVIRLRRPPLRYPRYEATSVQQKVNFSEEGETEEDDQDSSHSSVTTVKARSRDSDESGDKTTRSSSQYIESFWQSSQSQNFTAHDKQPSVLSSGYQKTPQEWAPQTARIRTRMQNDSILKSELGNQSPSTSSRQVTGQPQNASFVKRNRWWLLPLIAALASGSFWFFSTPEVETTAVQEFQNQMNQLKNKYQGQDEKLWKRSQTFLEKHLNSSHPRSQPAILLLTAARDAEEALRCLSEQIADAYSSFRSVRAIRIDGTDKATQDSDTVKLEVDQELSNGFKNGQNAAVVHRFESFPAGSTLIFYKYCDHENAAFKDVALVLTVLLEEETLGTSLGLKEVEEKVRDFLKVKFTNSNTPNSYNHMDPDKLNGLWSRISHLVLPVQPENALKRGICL

[10] = target: Alpha-bungarotoxin (Bungarus multicinctus) (UniProt P60615); assay: compounds binding labelled alpha-BTX control protein – biochemical, small-molecule microarray, Alexa647 label, 635/667 nm fluorescence, artefact control for SMM control protein annotation, profiling panel (AID 1117); conditions: alpha-BTX-A647 binding fluorescence, higher = more signal
Alpha-bungarotoxin (Bungarus multicinctus), sequence (P60615 whole entry, looked up): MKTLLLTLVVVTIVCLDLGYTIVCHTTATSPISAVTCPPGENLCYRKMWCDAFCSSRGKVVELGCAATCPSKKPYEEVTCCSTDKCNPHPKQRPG

| Compound | composite z-score [1] | z-score [2] | composite z-score [3] | composite z-score [4] | composite z-score [5] | composite z-score [6] | composite z-score [7] | composite z-score [8] | composite z-score [9] | composite z-score [10] |
| --- | --- | --- | --- | --- | --- | --- | --- | --- | --- | --- |
| [N-]=[N+]=Nc1ccccc1C[C@]1(C(=O)NCCN2CCOCC2)COC(c2ccc(OCCCO)cc2)=N1 | 1.4 | -1.92 | 0.795 | 0.76 | -0.553 | -0.349 | -0.221 | 0.624 | 0.101 | 0.536 |
| CCOC(=O)C1=C[C@@H](C(C)(C)C)N(S(=O)(=O)c2ccc(C)cc2)[C@H]1c1cccc2ccccc12 | 1.28 | -2.28 | -0.49 | 1.07 | 0.423 | -0.0478 | -0.156 | -0.145 | -0.281 | 0.657 |
| COCCCNC(=O)[C@@]1(CCC(=O)OC(C)(C)C)N=C(c2ccc(OCCCO)cc2)O[C@H]1c1ccccc1N=[N+]=[N-] | 0.515 | 1.46 | 0.473 | 2.01 | 0.807 | 0.302 | 0.0326 | -0.261 | 2.32 | 1.71 |
| NC(=O)NCC#Cc1ccc2c(c1)[C@]1(C(=O)N2)[C@H](c2ccccc2OCCO)N2[C@H](c3ccccc3)[C@H](c3ccccc3)OC(=O)[C@H]2[C@@H]1C(=O)O | 1.27 | -0.331 | -0.351 | 0.505 | 0.629 | -0.169 | -0.0035 | -0.359 | 0.299 | 0.589 |
| CC(C)NC(=O)[C@@]1(c2ccc([N+](=O)[O-])cc2)CC(=O)N(C2CCCCC2)[C@@H]1c1ccc(CO)cc1 | 1.46 | -0.778 | -0.016 | -0.0034 | -0.0027 | 0.0115 | -0.553 | 0.275 | 2.08 | 0.621 |
| CCOC(=O)C1=CC[C@@H](c2ccccc2)N(S(=O)(=O)c2ccc(C)cc2)[C@H]1c1ccccc1 | 1.1 | -0.667 | 0.0056 | 0.578 | 0.626 | 0.0037 | -0.138 | -0.0496 | 0.46 | 0.995 |
| CCOC(=O)C=Cc1cccc(C)c1O | -0.377 | 0.717 | 0.111 | -0.122 | -0.335 | -0.1 | -0.0769 | -0.288 | 0.0897 | 0.11 |
| COC(=O)C1=CC(CCCO)=CC(c2cccs2)N(Cc2cccc(OC(F)(F)F)c2)C=C1C(=O)OC (stereo not given) | 0.91 | -1.88 | 0.151 | 2.05 | 0.804 | -0.0194 | 0.0121 | 0.145 | 2.41 | 1.02 |
